Assay [1] deals with Retinoic acid receptor alpha (Homo sapiens) (UniProt P10276). The experiment in a line: ATG_DR5_RAR_CIS: Attagene CIS-FACTORIAL HepG2 Assay for human Retinoic Acid Receptor Alpha (RARE), DR5 submotif (AID 2282934; active means hit-call score of the fitted dose curve at least 0.9, where 1 is the maximum; inactive means score below 0.9). The following applies: HepG2 Attagene cis-factorial RARE DR5 reporter, mRNA; actives raise or lower the signal. In short, it runs like this:
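Reporter transcripts from a DR5-regulated unit, measured via RT-PCR plus capillary electrophoresis, reflect endogenous RAR activity in transiently transfected human HepG2 liver cells. Exposure lasted 24 h; gain or loss of signal scored against DMSO.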

Assay [2] addresses Bile acid receptor (Homo sapiens) (UniProt Q96RI1). The experiment in a line: ATG_IR1_CIS: Attagene CIS-FACTORIAL HepG2 Assay for human Nuclear Receptor Subfamily 1 Group H Member 4 (NR1H4), IR1 submotif (AID 2282946; active means hit-call score of the fitted dose curve at least 0.9, where 1 is the maximum; inactive means score below 0.9). The following applies: IR1 reporter transcription, actives raise or lower the signal. The essentials:
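HepG2 cells transiently transfected with multiplexed cis-element reporter units read endogenous transcription factor activity. After 24 h compound exposure, reporter mRNA was quantified by RT-PCR, fluorescent labelling, HpaI digestion and capillary electrophoresis; bidirectional fitting versus DMSO baseline.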

Assay [3] has as its target Nuclear receptor subfamily 1 group I member 3 (Homo sapiens) (UniProt Q14994). The experiment in a line: ATG_CAR_TRANS: Attagene TRANS-FACTORIAL HepG2 Assay for human Constitutive Androstane Receptor (CAR) (AID 2282969).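 Further: activators raise reporter mRNA above DMSO so AC50 marks induction.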 Conditions: HepG2 Attagene TRANS-FACTORIAL CAR reporter. The essentials:
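Signal is reporter mRNA induction relative to DMSO, measured 24 h after dosing by RT-PCR with fluorescent primer extension and capillary electrophoresis. Human HepG2 liver cells carried transiently transfected chimeric NR-Gal4/GAL4-UAS reporter constructs.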

A short description of assay [4]: ATG_GAL4_TRANS: Attagene TRANS-FACTORIAL HepG2 Assay for GAL4 (Internal Marker) (AID 2282976). The following applies: HepG2 Attagene TRANS GAL4 internal marker reporter. The essentials: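 First, HepG2 cells were transfected with reporter units under GAL4-UAS control. Next, they were treated with chemical for 24 h. Finally, RNA was reverse-transcribed, PCR-amplified, FAM-labelled and resolved by capillary electrophoresis, with induction scored against DMSO.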

The target of assay [5] is Nuclear receptor subfamily 4 group A member 2 (Homo sapiens) (UniProt P43354). The experiment in a line: ATG_NURR1_TRANS: Attagene TRANS-FACTORIAL HepG2 Assay for human Nuclear Receptor Related Protein 1 (NURR1) (AID 2282985). The following applies: HepG2 Attagene TRANS reporter, mRNA readout. The essentials: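 Reporter transcript induction, measured by RT-PCR with fluorescent labelling, HpaI digestion and capillary electrophoresis, after 24 hr dosing of human HepG2 cells transiently expressing an exogenous NR-Gal4 fusion with GAL4-UAS-driven reporters; DMSO as baseline.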
Sequence of Nuclear receptor subfamily 4 group A member 2 (Homo sapiens) (P43354 whole entry, looked up, the tested form may be a part): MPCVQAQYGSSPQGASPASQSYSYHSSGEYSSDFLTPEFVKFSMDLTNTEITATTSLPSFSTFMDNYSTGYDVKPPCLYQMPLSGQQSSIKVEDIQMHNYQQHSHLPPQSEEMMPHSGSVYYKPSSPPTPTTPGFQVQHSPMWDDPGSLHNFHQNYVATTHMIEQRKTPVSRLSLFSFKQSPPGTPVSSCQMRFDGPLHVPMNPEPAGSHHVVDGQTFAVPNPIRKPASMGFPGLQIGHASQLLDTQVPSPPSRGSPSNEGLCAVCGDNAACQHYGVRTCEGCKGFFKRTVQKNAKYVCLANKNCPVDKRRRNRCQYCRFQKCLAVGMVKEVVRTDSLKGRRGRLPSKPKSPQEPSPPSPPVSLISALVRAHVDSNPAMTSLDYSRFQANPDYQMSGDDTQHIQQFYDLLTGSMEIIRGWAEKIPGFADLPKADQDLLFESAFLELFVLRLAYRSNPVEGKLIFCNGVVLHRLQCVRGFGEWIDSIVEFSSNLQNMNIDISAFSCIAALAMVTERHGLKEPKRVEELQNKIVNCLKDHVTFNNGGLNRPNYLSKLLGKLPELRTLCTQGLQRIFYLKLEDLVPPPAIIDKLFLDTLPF

The target of assay [6] is human Peroxisome Proliferator-activated Receptor delta (PPARd), PPARD (gene 5467) (UniProt Q03181). The experiment in a line: ATG_PPARd_TRANS: Attagene TRANS-FACTORIAL HepG2 Assay for human Peroxisome Proliferator-activated Receptor delta (PPARd) (AID 2283002). The essentials: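 Read-out is induced reporter mRNA, quantified by RT-PCR with fluorescent labelling and capillary electrophoresis after 24 h dosing. Cells are HepG2 transiently carrying multiple GAL4-UAS reporter units driven by exogenous NR-GAL4 chimeras; DMSO serves as baseline.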

In assay [7] the target is Peroxisome proliferator-activated receptor gamma (Homo sapiens) (UniProt P37231). The assay can be described thus: ATG_PPARg_TRANS: Attagene TRANS-FACTORIAL HepG2 Assay for human Peroxisome Proliferator-activated Receptor-gamma (PPARg) (AID 2283007). The essentials:
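HepG2 cells transiently transfected with multiplexed GAL4-UAS reporter units and exogenous chimeric NR-Gal4 proteins; reporter mRNA quantified after 24 h compound exposure by RT-PCR, fluorescent labelling, HpaI digestion and capillary electrophoresis; gain-of-signal fitted versus DMSO baseline.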

Assay [8] addresses human RAR-related Orphan Receptor beta (RORb), RORB (gene 6096) (UniProt Q92753). The assay can be described thus: ATG_RORb_TRANS: Attagene TRANS-FACTORIAL HepG2 Assay for human RAR-related Orphan Receptor beta (RORb) (AID 2283010). The essentials:
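Transfect HepG2 with multiple GAL4-UAS reporter transcription units; dose chemicals for 24 h; isolate RNA, reverse-transcribe and PCR-amplify reporter sequences; label, digest and resolve fragments by capillary electrophoresis; fit increases relative to DMSO.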

The target in assay [9] is human Thyroid Receptor alpha (THRa1), THRA (gene 7067) (UniProt P10827). The experiment in a line: ATG_THRa1_TRANS: Attagene TRANS-FACTORIAL HepG2 Assay for human Thyroid Receptor alpha (THRa1) (AID 2283014). The essentials: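 Reporter transcript induction, read by capillary electrophoresis of 6-FAM-labelled RT-PCR products, reflects activity of a transfected THRa1-Gal4 fusion in HepG2 liver cells. Cells were dosed for 24 h; activity was fitted in the positive direction against DMSO.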
Sequence of human Thyroid Receptor alpha (THRa1), THRA (gene 7067) (P10827 whole entry, looked up, the tested form may be a part): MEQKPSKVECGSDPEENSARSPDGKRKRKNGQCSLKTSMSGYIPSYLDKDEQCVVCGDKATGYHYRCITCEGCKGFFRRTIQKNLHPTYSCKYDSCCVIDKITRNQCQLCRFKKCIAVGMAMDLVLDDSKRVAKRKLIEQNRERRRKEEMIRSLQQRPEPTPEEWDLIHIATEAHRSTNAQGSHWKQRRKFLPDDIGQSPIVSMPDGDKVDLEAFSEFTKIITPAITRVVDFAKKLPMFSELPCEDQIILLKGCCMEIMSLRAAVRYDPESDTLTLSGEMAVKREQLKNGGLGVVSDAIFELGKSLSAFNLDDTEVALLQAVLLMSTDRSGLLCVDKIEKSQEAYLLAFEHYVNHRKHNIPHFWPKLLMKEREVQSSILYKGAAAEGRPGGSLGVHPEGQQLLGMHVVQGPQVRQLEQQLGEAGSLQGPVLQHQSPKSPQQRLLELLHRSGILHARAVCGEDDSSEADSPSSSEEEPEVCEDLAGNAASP

Assay [10] has as its target human Vitamin D Receptor (VDR), VDR (gene 7421) (UniProt P11473). The experiment in a line: ATG_VDR_TRANS: Attagene TRANS-FACTORIAL HepG2 Assay for human Vitamin D Receptor (VDR) (AID 2283022). In short, it runs like this:
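Steps: transfect HepG2 with GAL4-UAS-driven reporter constructs; dose compounds 24 h; isolate RNA, reverse-transcribe, PCR-amplify with 6-FAM-labelled primer extension and HpaI digestion; quantify fragments by capillary electrophoresis relative to DMSO.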

A short description of assay [11]: TOX21_p53_BLA_p2_viability: Viability Assessment in the Tox21 HCT-116 p53 Agonism Beta-lactamase Assay, Phase 2 (AID 2283591).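 Further: compound exposure lasted 16 h at 37 °C; actives lower the ATP signal meaning cytotoxicity.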 The essentials:
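Cytotoxicity readout: CellTiter-Glo ATP luminescence, 30 min at room temperature, after the beta-lactamase read. Cells were HCT116 exposed 16 h at 37C to compounds pin-transferred at 217-fold dilution from DMSO stocks.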

Assay [12] is described as follows: TOX21_p53_BLA_p3_viability: Viability Assessment in the Tox21 HCT-116 p53 Agonism Beta-lactamase Assay, Phase 3 (AID 2283593).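 Further: cells exposed to compound for 16 h before reading.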 In short, it runs like this:
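Cellular ATP was quantified by CellTiter-Glo luminescence, read after 30 min at room temperature. Beforehand, HCT116 cells (4000/well) received compound 5 h post-seeding, 217-fold diluted from DMSO, then incubated 16 h at 37C.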

Assay [13] can be described thus: TOX21_p53_BLA_p4_viability: Viability Assessment in the Tox21 HCT-116 p53 Agonism Beta-lactamase Assay, Phase 4 (AID 2283597).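 Further: hits lower the luminescence signal meaning cytotoxicity.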 In short, it runs like this:
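Readout: ATP luminescence (CellTiter-Glo), measured 30 min after reagent addition at RT. The reagent followed a 2 h CCF4-AM incubation, and the cells had been exposed to compound for 16 h at 37C.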

The target in assay [14] is Glucocorticoid receptor (Homo sapiens) (UniProt P04150). The assay can be described thus: ATG_GR_TRANS: Attagene TRANS-FACTORIAL HepG2 Assay for human Glucocorticoid Receptor (GR) (AID 2282978).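 Further: activators score as hits since higher reporter transcript over DMSO is fitted.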 Conditions: HepG2 Attagene TRANS GR reporter, mRNA transcription. In short, it runs like this: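 HepG2 cells transiently transfected with multiplexed reporter units in which chimeric NR-GAL4 proteins drive GAL4-UAS reporters; 24 h compound exposure. Reporter mRNA measured by RT-PCR, 6-FAM labelling, HpaI digestion and capillary electrophoresis; gain-of-signal fitted versus DMSO.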

Assay [15] concerns the target Oxysterols receptor LXR-alpha (Homo sapiens) (UniProt Q13133). The assay can be described thus: ATG_LXRa_TRANS: Attagene TRANS-FACTORIAL HepG2 Assay for human Liver X Receptor alpha (LXRa) (AID 2282980). Conditions: HepG2 Attagene TRANS reporter, LXRa transactivation. In short, it runs like this: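 Transfect HepG2 with GAL4-UAS multiplex reporter constructs (TRANS format, chimeric receptor-GAL4); treat 24 h; extract RNA, reverse-transcribe, PCR-amplify, FAM-label, HpaI-digest; resolve fragments by capillary electrophoresis. Upward response vs DMSO.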

Assay [16] concerns the target Oxysterols receptor LXR-beta (Homo sapiens) (UniProt P55055). The experiment in a line: ATG_LXRb_TRANS: Attagene TRANS-FACTORIAL HepG2 Assay for human Liver X Receptor beta (LXRb) (AID 2282981). The following applies: HepG2 Attagene TRANS GAL4-LXRb reporter, mRNA. The essentials:
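After 24 h chemical treatment of transfected HepG2 cells carrying exogenous NR-Gal4 chimeras, reporter mRNA was quantified by fluorescent RT-PCR and capillary electrophoresis; activity taken as increase over DMSO controls.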

The nature of assay [17]: ATG_M_32_TRANS: Attagene TRANS-FACTORIAL HepG2 Assay for M32 Transcription Factor (Internal Marker) (AID 2282984).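 Further: transcript level of a background control reporter unit measured by RT-PCR and capillary electrophoresis.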 Conditions: HepG2 Attagene TRANS M32 internal marker reporter. In short, it runs like this: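 Internal background reporter in transfected HepG2: after 24 h chemical exposure, RNA reverse-transcribed, reporter cDNA amplified, fluorescently labelled and HpaI-cut, then sized by capillary electrophoresis. Gain of signal fitted against DMSO control.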

Assay [18] concerns the target human Peroxisome Proliferator-activated Receptor alpha (PPARa), PPARA (gene 5465) (UniProt Q07869). The assay can be described thus: ATG_PPARa_TRANS: Attagene TRANS-FACTORIAL HepG2 Assay for human Peroxisome Proliferator-activated Receptor alpha (PPARa) (AID 2283001). The essentials: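 Reporter transcripts quantified by RT-PCR plus capillary electrophoresis after 24 h treatment, fitted upward relative to DMSO. Cells: human HepG2 transiently carrying multiple GAL4-UAS reporter units driven by NR-Gal4 chimeras.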

Assay [19] can be described thus: ATG_PBREM_CIS: Attagene CIS-FACTORIAL HepG2 Assay for human Phenobarbital-responsive Enhancer Module (PBREM) (AID 2282955; active means hit-call score of the fitted dose curve at least 0.9, where 1 is the maximum; inactive means score below 0.9). Conditions: HepG2 PBREM cis-reporter, Attagene multiplexed transcription; actives raise or lower the signal. The essentials: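 HepG2 cells transiently transfected with multiple cis-regulated reporter transcription units; endogenous factor activity at the PBREM element measured as reporter mRNA 24 h after dosing, via RT-PCR and capillary electrophoresis of fluorescent fragments; bidirectional fitting versus DMSO.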

The nature of assay [20]: CCTE_Harrill_HTTr_Apoptosis_MCF7: CCTE's 6-hour Apoptosis Assessment for the High-Throughput Transcriptomics (HTTr) Platform, in MCF-7 cells cultured in DMEM + 10% fetal bovine serum, Harrill Lab (AID 2284011; active means hit-call score of the fitted dose curve at least 0.9, where 1 is the maximum; inactive means score below 0.9). The essentials:
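MCF-7 (DMEM + 10% FBS), 384-well; 8-pt dilution series, 6 h chemical exposure; caspase-3/7 activation via CellEvent Caspase 3/7 Green, HCI; bidirectional fit vs DMSO.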

“And” between values parts separate entries of the source, which are not always exact repeats. Equal values may be shown once. Results filed as inconclusive are left out. The source holds several records for some structures; these can differ, active in one and inactive in another. The source made the active and inactive calls. How the source made its calls, unless noted: active means hit-call score of the fitted dose curve at least 0.9, where 1 is the maximum; inconclusive means response in the unintended direction; inactive means score below 0.9.

Sequence of Bile acid receptor (Homo sapiens) (Q96RI1 whole entry, looked up): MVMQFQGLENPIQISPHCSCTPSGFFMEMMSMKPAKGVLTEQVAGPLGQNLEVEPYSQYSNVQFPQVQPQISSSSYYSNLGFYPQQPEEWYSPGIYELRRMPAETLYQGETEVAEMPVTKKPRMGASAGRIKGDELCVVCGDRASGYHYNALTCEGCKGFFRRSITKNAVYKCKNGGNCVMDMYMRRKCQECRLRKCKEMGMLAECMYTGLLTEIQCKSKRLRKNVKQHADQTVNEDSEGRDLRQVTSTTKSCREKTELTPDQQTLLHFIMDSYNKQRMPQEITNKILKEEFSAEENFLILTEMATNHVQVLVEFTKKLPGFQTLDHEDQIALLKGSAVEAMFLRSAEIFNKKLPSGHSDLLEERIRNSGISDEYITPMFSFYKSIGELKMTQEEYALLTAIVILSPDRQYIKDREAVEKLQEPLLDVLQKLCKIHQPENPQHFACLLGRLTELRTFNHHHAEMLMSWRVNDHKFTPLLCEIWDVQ
Sequence of Peroxisome proliferator-activated receptor gamma (Homo sapiens) (P37231 whole entry, looked up, the tested form may be a part): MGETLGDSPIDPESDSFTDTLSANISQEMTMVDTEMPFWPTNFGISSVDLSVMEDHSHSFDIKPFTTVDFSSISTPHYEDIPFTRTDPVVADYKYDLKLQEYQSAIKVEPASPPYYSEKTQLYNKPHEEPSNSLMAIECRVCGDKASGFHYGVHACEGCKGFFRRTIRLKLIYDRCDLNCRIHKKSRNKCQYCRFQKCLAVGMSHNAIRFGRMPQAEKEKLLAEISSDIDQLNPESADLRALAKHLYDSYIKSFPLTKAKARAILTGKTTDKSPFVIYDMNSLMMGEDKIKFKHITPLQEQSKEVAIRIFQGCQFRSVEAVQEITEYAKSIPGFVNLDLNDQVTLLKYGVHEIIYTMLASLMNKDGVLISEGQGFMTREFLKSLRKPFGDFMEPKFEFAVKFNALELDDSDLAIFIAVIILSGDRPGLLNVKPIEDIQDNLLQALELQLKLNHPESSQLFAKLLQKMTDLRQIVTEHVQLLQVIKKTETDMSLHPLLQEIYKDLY
Sequence of Nuclear receptor subfamily 1 group I member 3 (Homo sapiens) (Q14994 whole entry, looked up, the tested form may be a part): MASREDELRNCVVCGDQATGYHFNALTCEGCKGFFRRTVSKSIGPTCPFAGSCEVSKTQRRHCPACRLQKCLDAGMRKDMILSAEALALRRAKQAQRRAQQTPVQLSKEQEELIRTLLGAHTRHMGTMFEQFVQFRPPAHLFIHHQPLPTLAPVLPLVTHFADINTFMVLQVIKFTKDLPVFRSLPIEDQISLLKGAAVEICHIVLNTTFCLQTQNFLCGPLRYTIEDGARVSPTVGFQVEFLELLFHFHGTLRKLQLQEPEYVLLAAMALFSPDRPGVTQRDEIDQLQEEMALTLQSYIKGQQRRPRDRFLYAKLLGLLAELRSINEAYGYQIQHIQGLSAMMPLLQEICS
Sequence of human RAR-related Orphan Receptor beta (RORb), RORB (gene 6096) (Q92753 whole entry, looked up, the tested form may be a part): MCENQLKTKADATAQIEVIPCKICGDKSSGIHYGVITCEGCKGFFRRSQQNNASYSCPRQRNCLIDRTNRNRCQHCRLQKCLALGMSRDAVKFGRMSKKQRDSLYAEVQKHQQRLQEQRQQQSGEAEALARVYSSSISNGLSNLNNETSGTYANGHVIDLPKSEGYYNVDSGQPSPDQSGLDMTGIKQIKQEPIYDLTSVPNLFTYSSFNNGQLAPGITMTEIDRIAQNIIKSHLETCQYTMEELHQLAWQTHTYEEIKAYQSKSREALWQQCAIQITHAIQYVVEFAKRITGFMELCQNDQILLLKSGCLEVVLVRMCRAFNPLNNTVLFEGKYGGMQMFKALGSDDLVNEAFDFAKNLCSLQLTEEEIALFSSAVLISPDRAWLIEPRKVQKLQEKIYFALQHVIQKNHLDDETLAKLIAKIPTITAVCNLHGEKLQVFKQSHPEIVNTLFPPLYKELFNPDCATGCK
Sequence of human Peroxisome Proliferator-activated Receptor alpha (PPARa), PPARA (gene 5465) (Q07869 whole entry, looked up, the tested form may be a part): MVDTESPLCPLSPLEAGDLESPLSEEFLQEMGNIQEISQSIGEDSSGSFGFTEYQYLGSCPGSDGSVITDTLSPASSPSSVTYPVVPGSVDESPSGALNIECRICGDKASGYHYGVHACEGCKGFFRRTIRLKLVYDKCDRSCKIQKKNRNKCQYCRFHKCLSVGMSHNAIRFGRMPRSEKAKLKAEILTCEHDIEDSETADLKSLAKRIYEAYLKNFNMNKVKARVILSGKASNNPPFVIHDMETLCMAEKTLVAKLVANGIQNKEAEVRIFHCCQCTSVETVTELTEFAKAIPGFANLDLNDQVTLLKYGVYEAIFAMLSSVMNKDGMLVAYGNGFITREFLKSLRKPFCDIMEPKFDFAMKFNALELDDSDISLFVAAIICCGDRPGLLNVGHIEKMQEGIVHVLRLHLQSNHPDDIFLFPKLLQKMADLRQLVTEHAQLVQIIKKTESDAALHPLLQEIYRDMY
Sequence of Oxysterols receptor LXR-beta (Homo sapiens) (P55055 whole entry, looked up, the tested form may be a part): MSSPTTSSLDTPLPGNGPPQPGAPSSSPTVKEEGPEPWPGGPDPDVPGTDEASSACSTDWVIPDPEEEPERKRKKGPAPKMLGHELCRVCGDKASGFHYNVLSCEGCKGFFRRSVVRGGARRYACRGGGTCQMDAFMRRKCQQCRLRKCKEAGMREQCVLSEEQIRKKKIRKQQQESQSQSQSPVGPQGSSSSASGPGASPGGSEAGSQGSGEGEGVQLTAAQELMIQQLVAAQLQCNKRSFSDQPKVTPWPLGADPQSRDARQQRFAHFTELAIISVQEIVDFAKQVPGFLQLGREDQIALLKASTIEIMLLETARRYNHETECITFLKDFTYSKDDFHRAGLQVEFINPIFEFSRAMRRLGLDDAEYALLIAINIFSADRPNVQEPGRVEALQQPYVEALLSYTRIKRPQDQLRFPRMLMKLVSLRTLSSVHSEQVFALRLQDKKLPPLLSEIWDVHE
Sequence of Retinoic acid receptor alpha (Homo sapiens) (P10276 whole entry, looked up): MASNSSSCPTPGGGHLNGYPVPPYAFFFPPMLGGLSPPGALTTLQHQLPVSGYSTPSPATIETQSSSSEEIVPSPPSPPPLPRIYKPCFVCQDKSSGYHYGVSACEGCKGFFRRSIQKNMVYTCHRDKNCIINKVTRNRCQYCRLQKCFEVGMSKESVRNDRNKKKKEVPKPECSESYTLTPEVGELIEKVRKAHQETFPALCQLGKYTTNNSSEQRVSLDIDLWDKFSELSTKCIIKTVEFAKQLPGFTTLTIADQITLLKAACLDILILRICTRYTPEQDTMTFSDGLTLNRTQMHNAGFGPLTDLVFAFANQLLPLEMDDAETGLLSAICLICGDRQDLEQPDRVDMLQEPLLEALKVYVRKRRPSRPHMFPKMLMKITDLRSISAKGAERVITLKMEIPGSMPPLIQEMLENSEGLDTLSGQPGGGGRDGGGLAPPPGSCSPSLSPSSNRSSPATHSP
Sequence of Oxysterols receptor LXR-alpha (Homo sapiens) (Q13133 whole entry, looked up, the tested form may be a part): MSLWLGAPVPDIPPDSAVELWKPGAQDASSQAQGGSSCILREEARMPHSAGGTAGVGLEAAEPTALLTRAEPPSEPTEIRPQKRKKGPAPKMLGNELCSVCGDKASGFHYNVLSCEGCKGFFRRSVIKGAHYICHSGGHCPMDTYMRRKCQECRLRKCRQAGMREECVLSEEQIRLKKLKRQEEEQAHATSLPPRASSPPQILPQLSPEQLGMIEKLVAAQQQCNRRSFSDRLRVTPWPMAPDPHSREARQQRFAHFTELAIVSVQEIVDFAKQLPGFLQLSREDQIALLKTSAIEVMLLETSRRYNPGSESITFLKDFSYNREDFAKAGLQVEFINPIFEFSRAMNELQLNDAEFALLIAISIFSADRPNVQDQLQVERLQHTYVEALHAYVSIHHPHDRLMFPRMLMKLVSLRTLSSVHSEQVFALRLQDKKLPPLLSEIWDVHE

As for `N#CC(c1ccccc1)c1ccccc1`, the outcome in assay [1], in assay [2], in [3], in assay [4], in assay [5] and in [6] was inactive. Besides, the result in [8], in [9], in assay [10], in assay [11], in assay [12] and in [13] was inactive. For the same compound, in assay [7], the AC50 was 83.2 µM (active).
With `CC(O)CN(CC(C)O)CC(C)O` (configuration not stated), the compound was called inactive in assay [1], in assay [2], in [3], in assay [14], in assay [15] and in assay [16]. Besides, the result in assay [17], in assay [18], in [8], in [9], in assay [11] and in assay [13] was inactive.
`O=C1C=CC(=O)C=C1`: the result in assay [19], in assay [3], in [16], in [17], in [5] and in assay [18] was inactive. The outcome in assay [7], in assay [8], in assay [9], in assay [11], in [13] and in assay [20] was inactive. Also, the AC50 in assay [12] was 72.3 µM (active) and 76.5 µM (active).
For `CC(Cc1ccc(C(C)(C)C)cc1)CN1C[C@@H](C)O[C@@H](C)C1` (some centres not stated), the compound was called inactive in assay [2], in assay [3], in assay [14], in [15], in assay [16] and in [18]. The result in [8], in [9], in assay [13] and in assay [20] was inactive. Besides, the AC50 in assay [19] was 12.8 µM (active); in assay [5], 33.4 µM (active); in assay [7], 21.7 µM (active); in assay [12], 46.1 µM (active).
For `CC1OC(C)OC(C)O1` (configuration not stated), the compound was called inactive in assay [2], in [4], in [17], in assay [6], in [7] and in [8]. Further, the compound was classed as inactive in [9], in [11] and in [12]. Moreover, in assay [12], the AC50 is 42.6 µM (active).

Source of the values: PubChem BioAssay (EPA / NIEHS).
